Assay results: PubChem BioAssay (NCI)
About 83,000 compounds went through this panel and 20% of them were active in at least one assay; those are over-represented in the sample as a whole.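 Results are percent growth after 48 hours of single-concentration exposure. 100 means growth as in untreated cells, lower positive values show inhibition; negative values down to -100 show cell death.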 Activity calls are given as the source filed them. The calls were made as follows: active = growth percent below 10; inactive = the rest.

Key:
Test in all cases: NCI-60 one-dose screen, 48 h (100 = growth as untreated, 0 = no growth, -100 = all killed)
Conditions in all cases: 10 µM unless noted
HCT-15 colon = tested on: HCT-15 colon
SNB-75 CNS = tested on: SNB-75 CNS
SNB-19 CNS = tested on: SNB-19 CNS
U251 CNS = tested on: U251 CNS
SK-MEL-5 melanoma = tested on: SK-MEL-5 melanoma
UACC-62 melanoma = tested on: UACC-62 melanoma
LOX IMVI melanoma = tested on: LOX IMVI melanoma
SK-MEL-28 melanoma = tested on: SK-MEL-28 melanoma
PC-3 prostate = tested on: PC-3 prostate
HT29 colon = tested on: HT29 colon

Measured: growth

CCCCCCCCCCNCCSS(=O)(=O)O
inactive: HCT-15 colon 86.4% | SNB-75 CNS 96.1% | SNB-19 CNS 65.9% | U251 CNS 15% | SK-MEL-5 melanoma 39.8% | LOX IMVI melanoma 20.9% | SK-MEL-28 melanoma 51.5%
active: UACC-62 melanoma 4.6%

c1ccc2c(-c3nc4ccccc4[nH]3)cccc2c1
inactive: HCT-15 colon 27.1% | SNB-75 CNS 27.8% | SNB-19 CNS 52.5% | PC-3 prostate 54.1% | UACC-62 melanoma 32.2% | LOX IMVI melanoma 34.6% | SK-MEL-28 melanoma 51.5%

O=C(O)CCNS(=O)(=O)c1ccc(-c2ccccc2)cc1
inactive: HT29 colon 110% | SNB-75 CNS 90.6% | SNB-19 CNS 102% | U251 CNS 94.5% | PC-3 prostate 89.6% | SK-MEL-5 melanoma 97.9% | UACC-62 melanoma 96.7% | LOX IMVI melanoma 92.1% | SK-MEL-28 melanoma 94.3%

N#CC1c2ccccc2C=CN1C(=O)N(c1ccccc1)c1ccccc1 (centres undefined)
inactive: HT29 colon 57.2% | SNB-75 CNS 68.6% | SNB-19 CNS 98.5% | U251 CNS 57.4% | PC-3 prostate 60% | SK-MEL-5 melanoma 65.4% | UACC-62 melanoma 61.2% | LOX IMVI melanoma 35.6% | SK-MEL-28 melanoma 67%

O=[N+]([O-])c1cc([N+](=O)[O-])c(N2CCCC2)cc1NN=C(c1ccc(O)cc1)c1ccc(O)cc1
inactive: HT29 colon 78.2% | SNB-75 CNS 71.8% | SNB-19 CNS 37.3% | U251 CNS 68.5% | SK-MEL-5 melanoma 18.8% | UACC-62 melanoma 63.1% | LOX IMVI melanoma 41.6% | SK-MEL-28 melanoma 97.1%

CCOC(=O)c1sc(NC(=O)COc2cccc(/C=C3\Cc4ccc(Cl)cc4C3=O)c2)nc1C
inactive: HT29 colon 118% | SNB-75 CNS 113% | SNB-19 CNS 99.9% | U251 CNS 99.4% | PC-3 prostate 103% | SK-MEL-5 melanoma 97.4% | UACC-62 melanoma 95.8% | LOX IMVI melanoma 97.7% | SK-MEL-28 melanoma 118%

Cc1ccc(S(=O)(=O)NCCN2c3nc4ccccc4cc3Sc3cc4ccccc4nc32)cc1
active: SNB-75 CNS -13%
inactive: HT29 colon 56.1% | SNB-19 CNS 64.3% | U251 CNS 34.4% | PC-3 prostate 77.3% | SK-MEL-5 melanoma 82.7% | UACC-62 melanoma 66.9% | LOX IMVI melanoma 66.5% | SK-MEL-28 melanoma 87.8%

CC[C@@H](c1ccc(O)c(O)c1)[C@@H](CC)c1ccc(O)c(O)c1
inactive: HT29 colon 95.4% | SNB-75 CNS 82.4% | SNB-19 CNS 97.7% | U251 CNS 89.9% | PC-3 prostate 75.5% | SK-MEL-5 melanoma 91.4% | UACC-62 melanoma 64.5% | LOX IMVI melanoma 61% | SK-MEL-28 melanoma 87.1%

COc1ccc(-c2c3c(N)nc(-c4ccncc4)nc3nc3c2c(C)nn3-c2ccccc2)cc1
inactive: HT29 colon 23.9% | SNB-75 CNS 80.6% | SNB-19 CNS 80.7% | PC-3 prostate 61% | SK-MEL-5 melanoma 72.6% | UACC-62 melanoma 64.1% | LOX IMVI melanoma 41.2% | SK-MEL-28 melanoma 56.2%

O=C1Nc2ccc(Cl)cc2[C@@](C#CC2CC2)(C(F)(F)F)O1
inactive: HT29 colon 86.6% | SNB-75 CNS 114% | SNB-19 CNS 103% | U251 CNS 92% | PC-3 prostate 92.9% | SK-MEL-5 melanoma 78% | UACC-62 melanoma 70% | LOX IMVI melanoma 85.5% | SK-MEL-28 melanoma 109%

OC(c1ccccc1)C(NCc1ccccc1)c1ccccc1 (centres undefined)
inactive: HT29 colon 103% | SNB-75 CNS 91% | SNB-19 CNS 87.8% | U251 CNS 102% | PC-3 prostate 79.9% | SK-MEL-5 melanoma 108% | UACC-62 melanoma 90.3% | LOX IMVI melanoma 85.5% | SK-MEL-28 melanoma 101%

O=C(COc1ccc(/C=C2\Cc3ccccc3C2=O)cc1)c1ccc(Cl)cc1
inactive: HT29 colon 109% | SNB-75 CNS 94.5% | SNB-19 CNS 95.7% | U251 CNS 93.7% | PC-3 prostate 92.1% | SK-MEL-5 melanoma 98.4% | UACC-62 melanoma 95.2% | LOX IMVI melanoma 92.8% | SK-MEL-28 melanoma 117%

O=C(Nc1ccc(Cl)cc1)Nc1ccccc1CNc1nc(Nc2ccc(OCCN3CCCC3)cc2)ncc1Cl
inactive: SNB-19 CNS 42% | SK-MEL-5 melanoma 50.2% | UACC-62 melanoma 99.3%
active: HT29 colon 0.197% | SNB-75 CNS -17% | PC-3 prostate -8.19% | LOX IMVI melanoma -95.1% | SK-MEL-28 melanoma -77.7%

O=C1NCCc2c1noc2-c1ccccc1
inactive: HT29 colon 90.5% | SNB-75 CNS 89.7% | SNB-19 CNS 105% | U251 CNS 98.5% | SK-MEL-5 melanoma 105% | UACC-62 melanoma 104% | LOX IMVI melanoma 98.7% | SK-MEL-28 melanoma 111%

O=C(COc1cccc(/C=C2\Oc3ccc4ccccc4c3C2=O)c1)c1ccc([N+](=O)[O-])cc1
active: LOX IMVI melanoma -30.3%
inactive: HT29 colon 96.5% | SNB-75 CNS 81.4% | SNB-19 CNS 100% | U251 CNS 94.5% | PC-3 prostate 75.6% | SK-MEL-5 melanoma 87.2% | UACC-62 melanoma 81.1% | SK-MEL-28 melanoma 124%

Cc1ccc(-c2cc(-c3ccccc3)n(-c3ccccc3)n2)cc1
inactive: HT29 colon 96.7% | SNB-75 CNS 99.4% | SNB-19 CNS 95.4% | U251 CNS 97.7% | PC-3 prostate 99.6% | UACC-62 melanoma 88.2% | LOX IMVI melanoma 99% | SK-MEL-28 melanoma 98.2%

C[C@]12CCC(=O)C=C1CCC1C2[C@@H](O)C[C@@]2(C)C1CC[C@]2(O)C(=O)COC(=O)CCC(=O)O (some centres undefined)
inactive: HT29 colon 107% | SNB-75 CNS 123% | SNB-19 CNS 104% | U251 CNS 105% | PC-3 prostate 93.2% | SK-MEL-5 melanoma 98.6% | UACC-62 melanoma 106% | LOX IMVI melanoma 98.5% | SK-MEL-28 melanoma 108%

COc1ccc(N2CCN(CC(=O)N3CCN(c4nnc(-c5ccc(Cl)cc5)c(-c5ccc(Cl)cc5)n4)CC3)CC2)cc1
inactive: HT29 colon 40.9% | SNB-75 CNS 76.3% | SNB-19 CNS 76% | U251 CNS 52.3% | PC-3 prostate 22.5% | SK-MEL-5 melanoma 38% | UACC-62 melanoma 66.6% | LOX IMVI melanoma 49.6% | SK-MEL-28 melanoma 71.5%

COc1cc(C2CC(c3ccc(C)cc3)=NN2C=O)ccc1OCCN(C)C (centres undefined)
inactive: HT29 colon 84.2% | SNB-75 CNS 62.2% | SNB-19 CNS 92.5% | U251 CNS 92.2% | PC-3 prostate 79% | SK-MEL-5 melanoma 90.2% | UACC-62 melanoma 100% | LOX IMVI melanoma 89.8% | SK-MEL-28 melanoma 107%

CCCCCCCC[Si](OCC)(OCC)OCC
inactive: HT29 colon 103% | SNB-75 CNS 85.2% | SNB-19 CNS 100% | U251 CNS 98.9% | PC-3 prostate 91.5% | UACC-62 melanoma 104% | LOX IMVI melanoma 103% | SK-MEL-28 melanoma 104%

O=C(NCCNC(=O)Oc1cccc2ccccc12)Oc1cccc2ccccc12
inactive: HT29 colon 108% | SNB-75 CNS 89.5% | SNB-19 CNS 94.5% | U251 CNS 116% | PC-3 prostate 78.5% | SK-MEL-5 melanoma 85.9% | UACC-62 melanoma 91.1% | LOX IMVI melanoma 81.9% | SK-MEL-28 melanoma 128%

CC(C)CC1NC(=O)C(CCCN)NC(=O)C(C(C)C)NC(=O)C2CCCN2C(=O)C(Cc2ccccc2)NC(=O)C(CC(C)C)NC(=O)C(CCCN)NC(=O)C(C(C)C)NC(=O)C2CCCN2C(=O)C(Cc2ccccc2)NC1=O (centres undefined)
active: HT29 colon -51.7% | SNB-75 CNS -81.5% | SNB-19 CNS -83% | U251 CNS -94.4% | PC-3 prostate -49.2% | SK-MEL-5 melanoma -98.3% | UACC-62 melanoma -75.3% | LOX IMVI melanoma -86.7% | SK-MEL-28 melanoma -72.1%

Cc1[nH]cnc1/C=C1\SC(N2CCCCC2)=NC1=O
inactive: HT29 colon 108% | SNB-75 CNS 111% | SNB-19 CNS 102% | U251 CNS 108% | PC-3 prostate 106% | SK-MEL-5 melanoma 103% | UACC-62 melanoma 100% | LOX IMVI melanoma 97.7% | SK-MEL-28 melanoma 119%

O=C(N/N=C/c1cccc([N+](=O)[O-])c1)c1ccc(Br)o1
inactive: HT29 colon 105% | SNB-75 CNS 98.5% | SNB-19 CNS 83.5% | U251 CNS 110% | SK-MEL-5 melanoma 97.3% | UACC-62 melanoma 102% | LOX IMVI melanoma 112% | SK-MEL-28 melanoma 133%

CC1(C)CC2(C)CC(=O)C1C(C(=O)O)C2C(=O)O (centres undefined)
inactive: SNB-75 CNS 96.4% | SNB-19 CNS 113% | U251 CNS 101% | PC-3 prostate 108% | SK-MEL-5 melanoma 102% | UACC-62 melanoma 102% | LOX IMVI melanoma 101% | SK-MEL-28 melanoma 117%

NC(=NCCCCCCN=C(N)/N=C(\N)Nc1ccc(Cl)cc1)/N=C(\N)Nc1ccc(Cl)cc1
inactive: SNB-19 CNS 13.7% | PC-3 prostate 20.7% | LOX IMVI melanoma 23.4% | SK-MEL-28 melanoma 32.8%
active: HT29 colon 7.91% | SNB-75 CNS -7.16% | U251 CNS -5.76% | SK-MEL-5 melanoma -95.7% | UACC-62 melanoma 8.7%

CSc1nc(Nc2ccc(S(=O)(=O)Nc3ccon3)cc2)c(C#N)c(-c2ccc(Cl)cc2)n1
inactive: HT29 colon 101% | SNB-75 CNS 102% | SNB-19 CNS 101% | U251 CNS 88.2% | PC-3 prostate 109% | SK-MEL-5 melanoma 97.4% | UACC-62 melanoma 107% | LOX IMVI melanoma 62.3% | SK-MEL-28 melanoma 118%

CCCCCCCCN(CCO)CCCCCCCC
inactive: HT29 colon 103% | SNB-75 CNS 96.5% | SNB-19 CNS 113% | U251 CNS 102% | PC-3 prostate 99.3% | SK-MEL-5 melanoma 98.5% | UACC-62 melanoma 109% | LOX IMVI melanoma 102% | SK-MEL-28 melanoma 101%

CC(=O)Nc1cc(C(c2ccccc2)c2ccccc2)cc(C(c2ccccc2)c2ccccc2)c1C
inactive: HT29 colon 47.8% | SNB-75 CNS 34.2% | SNB-19 CNS 71.4% | U251 CNS 46.8% | PC-3 prostate 15.4% | SK-MEL-5 melanoma 45.6% | UACC-62 melanoma 50% | LOX IMVI melanoma 53% | SK-MEL-28 melanoma 56.8%

O=C1OC(Oc2ccccc2)(c2ccccc2)c2ccccc21 (centres undefined)
inactive: HT29 colon 102% | SNB-75 CNS 97.2% | SNB-19 CNS 115% | U251 CNS 91.4% | PC-3 prostate 91.2% | SK-MEL-5 melanoma 112% | UACC-62 melanoma 100% | LOX IMVI melanoma 89.2% | SK-MEL-28 melanoma 127%
